Five compounds from PubChem BioAssay can be followed below.

Activity calls are given as the source filed them.

Test [1] is described as follows: small molecules captured by biotinylated probe aFSTL3 – biochemical, small-molecule microarray, fluorescence 635/667, stem cell growth factor project, primary screen (AID 1064).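 Further: measures binding of the biotinylated anti-FSTL3 antibody to printed compounds.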 The note with it: higher = more signal.
Test [2] is described as follows: binders from COS7 lysate, DM2A8 probe, primary screen, torsin A project, cell lysate, small-molecule microarray, fluorescence 635/667 (AID 1065). The note with it: higher = more signal, COS7 lysate expressing mutant human TOR1A.
Test [3] in a line: small molecules captured by biotinylated probe aFGF2 – biochemical, small-molecule microarray, fluorescence 635/667, stem cell growth factor project, primary screen (AID 1067).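 Further: measures binding of biotinylated aFGF2 protein to printed compounds on slides; z-score merges feature fluorescence and signal-to-noise across triplicate slides.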 Conditions: higher = more signal.
A short description of test [4]: small molecules captured by biotinylated probe aFGF10 – biochemical, small-molecule microarray, fluorescence 635/667, stem cell growth factor project, primary screen (AID 1071).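 Further: score merges 667 nm spot intensity and signal to noise from triplicate slides.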 Conditions: higher = more signal.
The target in test [5] is Neurogenic locus notch homolog protein 2 (Homo sapiens) (UniProt Q04721). Put plainly: small molecules binding Notch2 protein – biochemical, small-molecule microarray, 635 nm fluorescence, stem cell growth factors, primary screen (AID 1073). Conditions: higher = more signal.
Neurogenic locus notch homolog protein 2 (Homo sapiens), sequence (Q04721 whole entry, looked up, canonical isoform): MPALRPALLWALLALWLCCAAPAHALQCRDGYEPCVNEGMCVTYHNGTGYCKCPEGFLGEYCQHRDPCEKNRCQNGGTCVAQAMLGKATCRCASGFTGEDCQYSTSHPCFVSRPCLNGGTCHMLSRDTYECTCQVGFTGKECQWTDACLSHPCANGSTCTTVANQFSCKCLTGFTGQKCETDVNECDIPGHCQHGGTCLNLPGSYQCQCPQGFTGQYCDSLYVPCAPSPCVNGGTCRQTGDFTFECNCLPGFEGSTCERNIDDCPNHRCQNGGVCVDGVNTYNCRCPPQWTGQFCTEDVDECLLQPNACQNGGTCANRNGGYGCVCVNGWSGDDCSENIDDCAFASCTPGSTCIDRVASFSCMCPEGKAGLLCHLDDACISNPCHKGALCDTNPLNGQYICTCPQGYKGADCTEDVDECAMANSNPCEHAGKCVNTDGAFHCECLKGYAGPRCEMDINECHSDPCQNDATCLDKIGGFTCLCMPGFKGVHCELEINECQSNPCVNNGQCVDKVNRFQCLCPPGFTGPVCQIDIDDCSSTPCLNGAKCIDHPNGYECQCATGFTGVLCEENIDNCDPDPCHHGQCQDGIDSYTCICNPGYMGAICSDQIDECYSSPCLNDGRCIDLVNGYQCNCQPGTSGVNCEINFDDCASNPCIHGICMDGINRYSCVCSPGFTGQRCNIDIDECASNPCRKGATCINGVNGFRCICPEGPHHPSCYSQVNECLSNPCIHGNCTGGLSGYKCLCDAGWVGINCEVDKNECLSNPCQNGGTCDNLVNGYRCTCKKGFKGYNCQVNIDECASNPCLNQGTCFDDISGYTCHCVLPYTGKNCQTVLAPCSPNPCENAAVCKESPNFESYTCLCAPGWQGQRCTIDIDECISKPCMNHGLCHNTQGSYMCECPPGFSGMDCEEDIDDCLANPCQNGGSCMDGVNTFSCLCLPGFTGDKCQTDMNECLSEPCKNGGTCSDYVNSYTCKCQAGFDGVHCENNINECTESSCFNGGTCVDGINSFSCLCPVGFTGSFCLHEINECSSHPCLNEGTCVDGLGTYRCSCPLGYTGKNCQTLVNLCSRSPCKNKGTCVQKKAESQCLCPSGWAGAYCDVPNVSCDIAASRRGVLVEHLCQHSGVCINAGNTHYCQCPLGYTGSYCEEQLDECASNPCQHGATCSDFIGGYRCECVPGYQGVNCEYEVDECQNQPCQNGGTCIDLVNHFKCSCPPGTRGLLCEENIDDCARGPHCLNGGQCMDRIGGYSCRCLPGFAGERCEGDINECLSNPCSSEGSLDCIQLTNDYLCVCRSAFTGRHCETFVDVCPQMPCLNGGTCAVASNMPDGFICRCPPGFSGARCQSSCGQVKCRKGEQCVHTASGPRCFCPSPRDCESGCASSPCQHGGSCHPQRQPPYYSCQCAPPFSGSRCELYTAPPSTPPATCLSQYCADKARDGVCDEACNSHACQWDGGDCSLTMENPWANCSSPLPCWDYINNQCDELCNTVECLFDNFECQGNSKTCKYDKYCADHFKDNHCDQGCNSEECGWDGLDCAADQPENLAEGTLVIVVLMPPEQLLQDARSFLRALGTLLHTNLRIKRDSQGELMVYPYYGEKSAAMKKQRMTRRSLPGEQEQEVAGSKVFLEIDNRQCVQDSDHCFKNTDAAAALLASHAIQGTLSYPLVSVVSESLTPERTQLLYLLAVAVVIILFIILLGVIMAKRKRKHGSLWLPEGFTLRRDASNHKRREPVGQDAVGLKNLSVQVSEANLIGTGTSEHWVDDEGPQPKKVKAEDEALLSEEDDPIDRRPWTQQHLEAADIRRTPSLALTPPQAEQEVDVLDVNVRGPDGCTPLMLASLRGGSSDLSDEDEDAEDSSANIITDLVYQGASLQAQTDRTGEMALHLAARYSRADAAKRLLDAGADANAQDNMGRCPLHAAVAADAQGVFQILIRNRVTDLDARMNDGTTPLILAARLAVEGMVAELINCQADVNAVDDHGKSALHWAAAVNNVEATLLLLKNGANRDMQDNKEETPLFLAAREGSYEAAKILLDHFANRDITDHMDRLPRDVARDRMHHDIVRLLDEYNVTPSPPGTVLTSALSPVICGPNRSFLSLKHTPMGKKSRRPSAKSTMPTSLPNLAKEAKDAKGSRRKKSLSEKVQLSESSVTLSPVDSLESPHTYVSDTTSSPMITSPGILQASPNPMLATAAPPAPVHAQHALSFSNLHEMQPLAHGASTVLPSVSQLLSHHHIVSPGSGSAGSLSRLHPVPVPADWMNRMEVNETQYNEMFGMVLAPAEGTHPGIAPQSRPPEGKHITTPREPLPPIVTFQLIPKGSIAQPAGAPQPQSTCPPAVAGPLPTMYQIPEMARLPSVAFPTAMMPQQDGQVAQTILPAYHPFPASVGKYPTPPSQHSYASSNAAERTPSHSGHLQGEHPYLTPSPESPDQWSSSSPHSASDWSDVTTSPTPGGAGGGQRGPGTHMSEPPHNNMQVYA
Test [6] deals with Pro-neuregulin-1, membrane-bound isoform (Homo sapiens) (UniProt Q02297). The test is described as follows: small molecules binding neuregulin-1 protein – biochemical, small-molecule microarray, fluorescence 635/667, psychiatric disease protein project, primary screen (AID 1075).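 Further: score combines 667 nm spot fluorescence with signal to noise.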 Conditions: NRG1 binding, 635 nm fluorescence, higher = more signal.
Pro-neuregulin-1, membrane-bound isoform (Homo sapiens), sequence (Q02297 whole entry, looked up, the tested form may be a part, canonical isoform): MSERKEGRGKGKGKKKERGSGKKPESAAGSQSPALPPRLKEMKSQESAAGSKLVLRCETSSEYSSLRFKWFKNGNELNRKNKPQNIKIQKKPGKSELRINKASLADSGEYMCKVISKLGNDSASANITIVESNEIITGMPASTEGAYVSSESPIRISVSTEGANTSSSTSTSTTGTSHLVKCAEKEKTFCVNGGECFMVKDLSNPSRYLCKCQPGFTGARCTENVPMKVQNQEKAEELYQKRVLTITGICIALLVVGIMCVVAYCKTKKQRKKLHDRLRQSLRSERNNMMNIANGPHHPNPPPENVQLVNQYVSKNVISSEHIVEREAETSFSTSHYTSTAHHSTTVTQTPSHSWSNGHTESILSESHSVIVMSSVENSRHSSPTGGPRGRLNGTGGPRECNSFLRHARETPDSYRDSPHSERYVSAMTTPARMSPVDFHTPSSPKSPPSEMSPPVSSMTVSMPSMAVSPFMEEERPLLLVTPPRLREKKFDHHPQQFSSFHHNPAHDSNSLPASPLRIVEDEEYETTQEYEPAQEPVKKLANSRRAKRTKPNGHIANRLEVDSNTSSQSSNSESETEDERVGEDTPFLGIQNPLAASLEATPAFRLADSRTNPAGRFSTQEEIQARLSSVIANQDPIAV
Test [7] relates to Neuregulin-1 EGF-like domain. Put plainly: small molecules binding NRG1 EGF domain – biochemical, small-molecule microarray, 635 nm fluorescence, primary screen (AID 1081).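 Further: binding of the protein to compounds printed on small-molecule microarray slides.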 The note with it: higher = more signal.
A short description of test [8]: FRG1 expression reporter modulators in myotubes – cell-based, C2C12 myotubes, firefly/Renilla luciferase, luminescence, FRG1 inhibition for FSHD, primary screen (AID 1084). The note with it: FRG1 promoter luciferase, higher = more signal, called active from +8 up or from −8 down.
Test [9] can be described thus: small molecules captured by biotinylated probe aFST – biochemical, small-molecule microarray, fluorescence 635/667, stem cell growth factor project, primary screen (AID 1086).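 Further: score merges 667 nm fluorescence with signal-to-noise of each printed compound spot.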 Conditions: higher = more signal.
Test [10] can be described thus: binders of probe aHhip on microarray, primary screen, stem cell growth factor project, biochemical, small-molecule microarray, fluorescence 635/667 (AID 1087).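 Further: score merges spot fluorescence at 667nm with spot signal to noise ratio.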 Conditions: higher = more signal.
For test [11], the system named is PRMT1 (protein arginine N-methyltransferase 1). The test is described as follows: small molecules binding arginine methyltransferase PRMT1 – biochemical, small-molecule microarray, 635 nm fluorescence, primary screen (AID 1088).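 Further: binding of Prmt1 protein to compounds spotted on small-molecule microarray slides.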 The note with it: higher = more signal.
Test [12] in a line: growth effects on S. cerevisiae YJM789 – YJM789 clinical isolate, OD600, 24 h, basal, primary screen (AID 1089).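 Further: growth of clinical yeast isolate S. cerevisiae YJM 789 seeded 1000 cells per well; test concentration not given here.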 Conditions: higher = more signal, called active from +8 up or from −8 down.
Test [13] is described as follows: S. pombe growth modifiers, basal conditions – strain 972, OD600, 24 h, no modulator, primary screen (AID 1090).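 Further: basal condition with compound alone and no growth modifier present; test concentration not given here.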 The note with it: S. pombe 972 growth, higher = more signal, called active from +8 up or from −8 down.
Test [14] can be described thus: budding yeast growth modifiers under rapamycin – strain BY4716, OD600, 96 h, primary screen (AID 1091). Further: test concentration not given here. Conditions: S. cerevisiae BY4716 + rapamycin, higher = more signal, called active from +8 up or from −8 down.
Test [15] concerns the target Torsin-1A-interacting protein 2 (Homo sapiens) (UniProt Q8NFQ8). The test is described as follows: small molecules binding lysate-expressed LULL1 – cell lysate, human LULL1 lysate, 635/667 nm fluorescence, primary screen (AID 1092).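 Further: score merges per-feature 667 nm fluorescence with signal-to-noise.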 The note with it: small-molecule microarray, hLULL1 lysate binding, 635 nm fluorescence; higher = more signal.
The nature of test [16]: optical density change of DRC41 E. coli – strain DRC41, OD650, 24 h, E. coli filamentation project, primary screen (AID 1093).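 Further: MC1000 strain lacking acrAB efflux and sulA so SOS filamentation is blocked; test concentration not given here.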 The note with it: E. coli DRC41 growth, higher = more signal, called active from +8 up or from −8 down.
Test [17] in a line: probe aLefty2 binding to arrayed compounds – biochemical, biotinylated probe, 635/667 nm fluorescence, primary screen (AID 1094).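 Further: score merges spot fluorescence near 667 nm with spot signal-to-noise ratio.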 The note with it: small-molecule microarray, higher = more signal.
Test [18] concerns Noggin (protein binding on small-molecule microarray). Put plainly: small molecules binding Noggin protein – biochemical, 635/667 nm fluorescence, primary screen (AID 1095).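 Further: score merges 667 nm feature fluorescence with signal to noise over triplicate slides.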 Conditions: 635 nm fluorescence, higher = more signal.
The target of test [19] is Neurogenic locus notch homolog protein 3 (Homo sapiens) (UniProt Q9UM47). The test is described as follows: small molecules binding NOTCH3 protein – biochemical, 635/667 nm fluorescence, primary screen (AID 1096). The note with it: small-molecule microarray, 635 nm fluorescence, higher = more signal.
A short description of test [20]: probe aEGFR binding to arrayed compounds – biochemical, biotinylated probe, 635/667 nm fluorescence, primary screen (AID 1097).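 Further: probe is a biotinylated anti-EGFR antibody binding compounds printed on slides; score combines fluorescence near 667 nm and signal to noise of each spot.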 The note with it: small-molecule microarray, higher = more signal.

Torsin-1A-interacting protein 2 (Homo sapiens), sequence (Q8NFQ8 whole entry, looked up): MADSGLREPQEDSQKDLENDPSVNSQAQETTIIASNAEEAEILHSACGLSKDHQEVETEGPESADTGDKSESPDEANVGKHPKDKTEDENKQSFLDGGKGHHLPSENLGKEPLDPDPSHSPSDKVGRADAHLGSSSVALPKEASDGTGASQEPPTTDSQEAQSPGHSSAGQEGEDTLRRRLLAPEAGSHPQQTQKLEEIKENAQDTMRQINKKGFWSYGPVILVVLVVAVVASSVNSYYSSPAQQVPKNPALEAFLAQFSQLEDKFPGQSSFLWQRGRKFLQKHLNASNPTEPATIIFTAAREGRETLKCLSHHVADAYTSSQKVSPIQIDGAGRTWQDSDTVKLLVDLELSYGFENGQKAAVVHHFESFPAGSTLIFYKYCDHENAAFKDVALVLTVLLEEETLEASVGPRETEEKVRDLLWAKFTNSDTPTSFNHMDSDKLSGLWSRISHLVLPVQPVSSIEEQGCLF

In the case of `CCCCC(=C=CC[C@H](O)c1ccccc1OCCO)C[C@H](O)c1cc(Cl)cc(Cl)c1O`, the composite z-score is -0.114 in test [1]; -0.257 in [2]; -0.0628 in [3]; 0.583 in test [4]; 0.151 in test [5]; 0.371 in [6]. The composite z-score was 1.1 in [7]; 0.0025 in test [9]; -0.226 in [10]; 1.1 in [11]; 1.3 in [15]; -0.118 in test [17]. Besides, the results for the composite z-score in [18], in [19] and in test [20] were 0.453, 0.224 and -0.163, respectively. In addition, the z-score in [8] was -2.37 (inactive); in test [12], 0.906 (inactive); in [13], -1.33 (inactive); in test [14], 0.32 (inactive); in test [16], -0.144 (inactive).

Consider `O=C1OCCC/C=C\[C@H]2OC34C=CCN(Cn5nnc6ccccc65)C(=O)[C@H]3N(CCCO)C(=O)[C@@H]4C12` (stereo not given in full), for which the composite z-score in test [1] was 0.415; in [2] it was -0.652; in [3], -0.017; in [4] it was -1; in test [5] it was -0.936; in test [6], 0.995. Further, the composite z-score in test [7] was 1.13; in test [9] it was -1.28; in test [10] it was -0.271; in test [11] it was 1.19; in test [15], 3.64; in [17], -0.225. Moreover, the composite z-score is -0.9 in test [18], -0.0127 in test [19] and -0.232 in test [20]. Moreover, the z-score in test [8] was -0.126 (inactive); in test [12], -0.57 (inactive); in test [13], 0.0555 (inactive); in [14], -0.264 (inactive); in test [16], 0.123 (inactive).

Turning to `C=CCOC(=O)[C@@H]1[C@H]2C(=O)O[C@H](c3ccccc3)[C@H](c3ccccc3)N2[C@H](c2ccc(OCCOC(=O)[C@H]3C[C@H]4C(=O)N[C@@H](CC(C)C)C(=O)N4[C@H]3c3cccc(OCCO)c3)cc2)[C@@]12C(=O)Nc1ccc(I)cc12`, the composite z-score in test [1] is -0.187; in test [2] it was 0.83; in [3], -0.0232; in [4] it was 0.81; in test [5], 0.809; in test [6], 0.71. Also, the composite z-score is 1.27 in [7]; 0.186 in test [9]; -0.0296 in test [10]; 1.53 in [11]; 2.66 in [15]; -0.0849 in test [17]. Moreover, the composite z-score was 1.58 in test [18], 1.06 in [19] and -0.0769 in test [20]. Besides, the z-score in test [8] is 1.6 (inactive); in test [12], 0.705 (inactive); in test [13], 0.492 (inactive); in test [14] it was 2.65 (inactive); in test [16], 0.147 (inactive).

For `COC(=O)[C@@]1(Cc2ccc(OC)cc2)[C@H]2c3cc(C(=O)N(C)C)n(Cc4ccc(OC)c(OC)c4)c3C[C@H]2CN1C(=O)c1ccccc1`, the composite z-score is 0.42 in test [1]; 0.796 in test [2]; -0.0824 in test [3]; 0.336 in test [4]; 1.73 in test [5]; 1.86 in test [6]. Moreover, the composite z-score was determined as 1.28 in [7]; 1.39 in [9]; 0.525 in [10]; 1.58 in test [11]; 3.65 in test [15]; 0.401 in test [17]. The figures for the composite z-score in test [18], in test [19] and in test [20] were -0.356, 1.03 and 0.288, respectively. Also, the z-score was 0.889 (inactive) in test [8]; 1.04 (inactive) in test [12]; 2.35 (inactive) in [13]; 4.24 (inactive) in test [14]; -0.841 (inactive) in test [16].

Turning to `C[C@H]1C2[C@H](Cc3ccccc3)NC(=O)[C@]23C(=O)N[C@H](Cc2ccccc2)C(=O)N[C@H](Cc2ccccc2)C(=O)NC/C=C/CCC/C=C/C3[C@@H]2O[C@]12C` (stereo not given in full), the composite z-score is -0.367 in test [1]; 0.881 in test [2]; -0.174 in test [3]; 0.309 in [4]; -0.163 in [5]; 0.365 in test [6]. The composite z-score in test [7] was 1.21; in [9], 0.22; in [10], 0.154; in test [11] it was 0.786; in [15] it was 2.17; in [17] it was -0.241. Also, the composite z-score in test [18] was 1.58; in test [19], 0.62; in test [20] it was -0.152. The z-score in test [8] is 4.86 (inactive); in test [12], 0.524 (inactive); in test [13], -1.84 (inactive); in test [14], 0.254 (inactive); in [16], 1.35 (inactive).
